In ChEMBL document CHEMBL4513160, “CO-ADD screening of MMV (CH) - Small Polar Library” one finds Inhibition data, which are given here for 68 compounds.

The term Inhibition denotes the relative decrease from the control value, in per cent.

Out of some 23,000 compounds screened, about 30 (0.1%) showed an effect of 50% or more. Many of the other results were omitted from the sample, so strong results are more common in it than they were. Measured potencies and affinities stand elsewhere.

This assay concerns Pseudomonas aeruginosa. The note with it: Concentration 300 ug.mL-1; ASSAY_TEST Inhibition of Bacterial Growth; detection method Absorption (OD600); MEDIA CAMHB; plate type 384well; NBS; CORNING #3640; time 18 hr.
As to `CSCc1noc(CN2CCC(=O)NCC2C)n1` (stereo not drawn), the Inhibition came to 2.5%.
The result for `CCc1n[nH]c(=O)n1CC` reads 16.77%; that for `O=C1C=CC(=O)N1C1CCCCC1`, 14.45%.
The result for `O=C(c1cc(F)ccc1Br)N1CCNCC1` reads -21.94%.
Turning to `CNCc1ncc(C)c(OC)c1C`, the Inhibition stood at 22.51%.
Turning to `CC(=O)NCc1ccc(C(=O)CSc2ccccn2)s1`, the Inhibition amounted to 23.63%.
To `CN(Cc1cccc(C#N)c1)C(=O)C1CC1` belongs 11.31%.
With `CN(C)S(=O)(=O)NCc1ccc(Cn2ccnc2)cc1`, the Inhibition is -10.43%.
The result for `NC(=O)C1(NCc2ccc(Br)c3cccnc23)CC1` reads 4.47%.
In the case of `NC(=O)CCNCc1ccc(Cl)c2cccnc12`, the Inhibition is recorded as 17.51%.
The result for `OCc1cccc2ncccc12` reads -43.09%.
To `CC(=O)NCCCNCc1ccc(Br)c2cccnc12` belongs 29.22%; to `O=C(c1nnsc1-c1ccc(Cl)cc1)N1CCSCC1`, -1.35%; to `CN(C)CCCC(=O)N1CCCC(CO)(CC2CC2)C1` (stereo not drawn), -1.87%.
For the compound `CC1CCN(C(=O)CCN2C[C@H](C3CC3)[C@@H](N)C2)CC1`, the Inhibition worked out at 0.49%.
To `OC(CN1CCn2ccnc2C1)c1ccc(Cl)cc1` (stereo not drawn) belongs -6.36%; to `CSCCC(O)C(=O)NCCc1scnc1C` (stereo not drawn), -25.65%; to `COCCN(Cc1ccccn1)C(=O)CC1CCNC1` (stereo not drawn), -0.17%.
For the compound `CN1CCOC[C@H]2CCN(C(=O)c3cccs3)C[C@H]21`, the Inhibition is given as -22.95%.
As to `CNC(=O)C(C)Sc1nccn1-c1ccc(OC)cc1` (stereo not drawn), the Inhibition came to 17.22%.
To `N#Cc1cccc(CN2CCCC(O)C2)c1` (stereo not drawn) belongs 9.18%; to `CN(CCNC(=O)c1cnc[nH]1)Cc1ccc(F)cc1`, 37.03%; to `CNC1(C(=O)OC)CCCCC1`, -2.18%.
With `Cc1cc(NC(=O)CSCC(=O)N2CCC2)no1`, the Inhibition was 7.6%.
As for `CCOC(=O)c1nc(C)n(C)n1`, the Inhibition is 10.82%.
Consider `c1cc2c(cc1CNc1nnc(C3CC3)o1)OCCO2`, for which the Inhibition is -5.88%.
Turning to `O=C(CCCc1cn[nH]c1)N1CCc2ccccc2C1`, the Inhibition turned out to be 6.06%.
As to `CCCC(C)NC(=O)c1coc(C)n1` (stereo not drawn), the Inhibition is -6.54%.
Turning to `CCN(CC(C)C#N)C(=O)c1ccc(Br)o1` (stereo not drawn), the Inhibition is -3.61%.
The result for `COC(=O)[C@@H]1CCN[C@@H]1C(C)C` reads 12.69%; that for `C1CN(C2CCN(c3nnc(C4CC4)o3)CC2)CCS1`, 8.74%; that for `C=C(C)CNC(=O)Nc1cccc(N2CCNC2=O)c1`, -38.18%.
Take `CCc1ccc(CN(CCO)Cc2nccn2C)nc1`: the Inhibition is on record as -17.17%.
Take `Clc1ccc(-c2noc(CN3CCCNCC3)n2)cc1`: the Inhibition turned out to be 46.35%.
To `NC(=O)c1cc(N2CCCC2)ccn1` belongs -17.78%.
To `Fc1ccc2[nH]cnc2c1` belongs 26.41%; to `CNCCC1CCCO1` (stereo not drawn), 6.91%.
With `CNC1CC(=O)N(Cc2ccccc2)C1=O` (stereo not drawn), the Inhibition is given as -1.73%.
On to `CC1(C)C[S+]([O-])CCN1C(=O)c1cccc(F)c1Cl` (stereo not drawn), for which the Inhibition is given as 17.16%.
To `CCN(CC)C(=O)[C@@H]1C[C@@H](N)CN1C(=O)CS(C)(=O)=O` belongs 7.51%; to `Nc1ncn(S(=O)(=O)c2ccccc2)n1`, -6.3%.
As for `Cc1n[nH]cc1CNCc1ccc(-n2ccnc2)nc1`, the Inhibition is on record as 0.04%.
The result for `O=C(CC1CCCN1)c1ccco1` (stereo not drawn) reads 24.64%; that for `CC(O)C(=O)NC(N)=O` (stereo not drawn), 10.69%; that for `O=c1ccoc2ccc(F)cc12`, 24.86%.
On to `CCCn1cnnc1CNCC(=O)Nc1cnccn1`, for which the Inhibition turned out to be 7.89%.
The result for `CNC(=O)NC(=O)C(C)N1CCN(c2nccs2)CC1` (stereo not drawn) reads 0.51%; that for `CCCc1nnc(N2CCC3(CC2)OCC(C)O3)s1` (stereo not drawn), -23.27%.
In the case of `CC(C)NC(=O)c1cn(Cc2ccc(Cl)cc2)nn1`, the Inhibition is reported as 37.8%.
`CCOC(=O)CNC(=O)N1CCn2cccc2C1C` (stereo not drawn): the Inhibition is given as -25.66%.
As for `O=C(Cc1ccsc1)N[C@@H]1CCOC[C@H]1OCCO`, the Inhibition turned out to be 1.98%.
To `c1ccc(C2=NN=C(NC3CC3)SC2)cc1` belongs 6.85%; to `O=C(Cc1cccc(O)c1)NCCn1cc(Cl)cn1`, -17.42%.
To `COc1cc(C(=O)N[C@@H]2CC[C@@H](N)C2)ccc1F` belongs 12.15%.
For `N[C@@H]1CCOc2c(F)ccc(F)c21`, the Inhibition is 32.11%.
To `CC(Sc1ccccc1Cl)C(=O)NCC(=O)N(C)C` (stereo not drawn) belongs 4.5%; to `CCC(c1ccc(F)cc1)N1CC[S+]([O-])CC1` (stereo not drawn), 11.41%; to `NS(=O)(=O)N(Cc1cccnc1)Cc1ccco1`, 8.52%.
The result for `COCCNCC(=O)Nc1cccc(CSC)c1` reads 7.12%; that for `CCn1nc(C)c(CN2CCCCC(N)C2)c1C` (stereo not drawn), 14.9%; that for `O=C(CCN1CCC(CO)CC1)Nc1ccccc1F`, 3.62%.
The result for `Cc1noc(CN2CCN(S(C)(=O)=O)CC2)n1` reads -16.86%; that for `CCS(=O)(=O)c1cncnc1N`, 19.95%; that for `Cc1noc(C)c1CCC(=O)NC(C)c1ccccn1` (stereo not drawn), -45.2%.
Turning to `Cc1cc(C)cc(N2CCNCC2=O)c1`, the Inhibition is 2.16%.
The result for `NC(=O)C1=NOC(CNCc2ccccc2Cl)C1` (stereo not drawn) reads 23%.
To `Cc1cc(C(=O)N[C@@H]2CCOC[C@H]2O)sc1C` belongs 10.73%; to `COc1ccc2[nH]c(CCCN)nc2c1`, 28.12%.
